This is an account of results in the supplement of paper PMC11417369.

± gives the standard deviation of the averaged measurements. In all, about 25,000 sequences were measured (“ln(normalized median fluorescence intensity)”: median about 7.9, highest 2% from about 11 on). This excerpt belongs to a sample that is enriched for the highest values.

This assay concerns PfAP2-I AP2 domain 3 (GST-tagged). The assay is described as follows: gcPBM binding intensity (ln(normalized median fluorescence intensity)); higher = stronger DNA binding. In outline: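 Binding intensity values are the highest Masliner-normalised natural-log median intensity among replicate spots of either probe orientation. The binding step lasted 1 h in 1× PBS with 1% milk, 0.2 mg/ml BSA, 0.5% salmon testes DNA and 0.03% Triton X-100, using GST-tagged P. falciparum DNA-binding domains expressed in E. coli on an Agilent 4 × 180k array of primer-extended double-stranded 36-bp intergenic genomic probes plus negative controls. Alexa488 anti-GST antibody and a 488 nm scan detected bound protein.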
For the sequence “TATTTTTATTTATAACGTACGAAAAATGTATATAAT [XGTACX_site703]”, the “gcPBM binding intensity (ln)” value was 7.96 ± 0.35. Consider “TAATTAAAAAATAAAAAAAAAAAAAATTAAAACAAA [CACACA_negctrl_site500]”, for which the “gcPBM binding intensity (ln)” value stood at 7.2 ± 0.58. As to “AAAATTTAATATAATGCACACATAAAAAAAAATTCA [CACACA_site8640]”, the “gcPBM binding intensity (ln)” value came out at 10.9 ± 0.92.

As for “GTATAATATTTTAATGCACACACACTAATAAAAAAA [CACACA_site8939]”, the “gcPBM binding intensity (ln)” value worked out at 11.1 ± 0.76. The value for “CACATATATATGTGTGCATGTTGTATTATATATTTA [TGCATGCA_site632]” was 8.69 ± 0.46. Turning to “TTTTCTTAAAAAATCAAACACACATATATATATACA [CACACA_site2297]”, the “gcPBM binding intensity (ln)” value worked out at 7.6 ± 0.51. Then “ACATATTTCCAATAATGTACATACAAAATAAGAATG [XGTACX_site2659]”, with 7.82 ± 0.58; and “AATATAATATAATGCACACATAAAAAAAAAAAAAAA [CACACA_site304]”, with 11.1 ± 0.87. Take “ACATTGCACCCGTGCACACATAGAAAAATAATTCTT [CACACA_site409]”: the “gcPBM binding intensity (ln)” value came to 11.1.

ATGTTAATTAATGAGGTGCATTGAATATTTCAATAA: the “gcPBM binding intensity (ln)” value is 10.9 ± 0.73.

For the sequence “CATTTGCACCCGCACACACACATAAAAAGAAAAATA [CACACA_site4350]”, the “gcPBM binding intensity (ln)” value turned out to be 10.7 ± 0.8.

For AGTAGATTTTTATTAGTGCATTTTATACTACAAAAA, the “gcPBM binding intensity (ln)” value was 9.71 ± 0.24. For “TACACATAATATAATGCATGTGTGATGTATGTTTAA [TGCATGCA_site697]”, the “gcPBM binding intensity (ln)” value turned out to be 8.09 ± 0.66. The value for “ATTTACCCTTGCCATGCACACTTTTTTATAGAAAAT [CACACA_site5857]” was 8.95 ± 0.44; that for “AAAAAAAAAAATATAACACACAAAAAATTGTATCGA [CACACA_site1144]” was 7.53 ± 0.26; that for “ATATTTTCTTTTTAAAGTACATATTTGATTACAATA [XGTACX_site8414]” was 7.66 ± 0.5. Regarding “TATTTTGCAAAATGTGCATGTTGTGTATTATGTGAC [TGCATGCA_site59]”, the “gcPBM binding intensity (ln)” value was 8.97 ± 0.51. The value for “ACATTAAAAAATTGTTTGCACTATATAAAATATTAA [GTGCAC_site9728]” was 9.86 ± 0.28. The value for “CATTTATATAAAAGAACACACATATAAAATATTATT [CACACA_site3601]” was 7.66 ± 0.52. With “ATAAGATAGGCATATACACACATTTATTTACAGATA [CACACA_site5754]”, the “gcPBM binding intensity (ln)” value amounted to 7.71 ± 0.67. Then “TTTTTTCAATTTTTTTTAAATAAACCACAAAAAAAA [CACACA_negctrl_site1701]”, with 7.74 ± 0.49; and “AGAATAATAAAATGGGTGCAATAGTTTTTTTTTTTT [GTGCAC_site9823]”, with 11.2 ± 0.44. As to “ATTTATTTATTGGCACGTACAAATTTGTGTTTTCCA [XGTACX_site6978]”, the “gcPBM binding intensity (ln)” value came out at 8.54 ± 0.53. Consider TTAAAATAGATATTAGTGCAAAAAAAAAAAAATAAA, for which the “gcPBM binding intensity (ln)” value came to 10.7 ± 0.23.

Regarding TTTAGTGAGTTTGTTGTGCACTGAAAAAATTACAAT, the “gcPBM binding intensity (ln)” value came to 11.1 ± 0.18. As to “TATATTGCAAAAAGTACACACATAAATAAATACATA [CACACA_site6589]”, the “gcPBM binding intensity (ln)” value was found to be 8.2 ± 0.24.

Take “TACAAATATATAAAATGTACATATATATACATATTA [XGTACX_site3029]”: the “gcPBM binding intensity (ln)” value came to 7.46 ± 0.27. The value for TTTGTTCTTTTTGAAGTGCACTGAAATATAACAAAA was 11.3 ± 0.16; that for “ATATAAAATATGAGTAGTACATATTTTCTCATCTTA [XGTACX_site8595]” was 7.55 ± 0.38; that for TCCATATGCAAACTGGTGCACAAGTAGCTTTTATAT was 11.15 ± 0.028. Then “CCATATCTTTTTTGCACACACTACAATAAAACAAAA [CACACA_site4995]”, with 9.95 ± 0.2; and “CATATTCCCCCCCACACACACACACGCATACATACC [CACACA_site7148]”, with 10.8 ± 0.33. Then “TATAATATTTGGTGCACACAAATTAACAACTGTTTA [CACACA_site3742]”, with 11.1 ± 0.39. On to “ATAATTACATAGATTGGTACACATTTTTGATTGTAT [XGTACX_site3802]”, for which the “gcPBM binding intensity (ln)” value worked out at 7.71 ± 0.44. Turning to “TATATATATATTTATACACACATTAGTGTAGACATG [CACACA_site8964]”, the “gcPBM binding intensity (ln)” value amounted to 8.915 ± 0.021. With AATAAATACTAAATGGTGCAAAATTTTTTAACACTG, the “gcPBM binding intensity (ln)” value is 10.8 ± 0.42.

With “TTTTTTTTTTTGTGTGCATGTGCTAGGAAAGGTAGG [TGCATGCA_site330]”, the “gcPBM binding intensity (ln)” value turned out to be 8.85 ± 0.11.

As for “AAATAATACATTCGTACTACACATATATATTAAATA [XGTACX_site7806]”, the “gcPBM binding intensity (ln)” value turned out to be 7.84 ± 0.41. “TATTTCTTTTGGTTGGTGCATAAAATAATACAATAT [GTGCAC_site9916]”: the “gcPBM binding intensity (ln)” value came out at 11.2 ± 0.59. The value for “ATATGCATAAAAAGAGGTACACATAAAATATATATA [XGTACX_site5864]” was 8.19 ± 0.64; that for “TTTATTTGTGCATATACACACTTAAATATGTTTATT [CACACA_site7772]” was 9.405 ± 0.035. On to “ATCAAATTTGGACATGCATGTGTGTGTAAAACCATG [TGCATGCA_site309]”, for which the “gcPBM binding intensity (ln)” value came out at 8.52 ± 0.41. Turning to “TATTTATGCACGCGTGCACACACATATGAAAAAAGG [CACACA_site9090]”, the “gcPBM binding intensity (ln)” value was 11.1 ± 0.59. The value for “ATACGTGGGCAAAAAGTGCATATAATCAAAAAAAAA [GTGCAC_site9961]” was 10.4 ± 0.11.

For “ACTTATATTATAAATTGTACAAATATTATATTTGGT [XGTACX_site1424]”, the “gcPBM binding intensity (ln)” value was 7.76 ± 0.54. The value for “AAATGTTATAACTCTTGAAAAAACAAAATATCATCA [CACACA_negctrl_site1156]” was 7.57 ± 0.49.
